Four molecules from PubChem BioAssay (NCI) can be followed below.

Compounds without any hit were thinned out: in the full panel of roughly 79,000, 15% have a hit. Values without a mark were called inactive. The source made the active and inactive calls. Rule as the data show it: active = growth inhibition above about 70%; inactive = the rest.

Experiment [1] is described as follows: NCI Yeast Anticancer Drug Screen. Data for the rad50 strain (AID 155).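 Also: 0% = growth of vehicle-only cultures of the same strain.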 To be noted: S. cerevisiae rad50 strain growth inhibition, stronger effect = higher value. A digest of the protocol: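 Relative growth inhibition (compound vs vehicle) was measured in yeast with a defined repair-gene alteration.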
Experiment [2] in a line: NCI Yeast Anticancer Drug Screen. Data for the mec2-1 strain (AID 157). To be noted: S. cerevisiae mec2-1 strain, stronger effect = higher value. A digest of the protocol: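 Growth inhibition is read against vehicle-treated controls after compound exposure of the mec2-1 yeast strain, which is defective in DNA damage repair or cell cycle control.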
The nature of experiment [3]: NCI Yeast Anticancer Drug Screen. Data for the sgs1 mgt1 strain (AID 161).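 Also: 0% = growth of cultures given vehicle only.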 To be noted: S. cerevisiae sgs1 mgt1 strain, stronger effect = higher value. The method in brief: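 Growth of a repair-deficient yeast mutant was monitored after compound treatment and expressed as inhibition relative to vehicle-treated cultures.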
Experiment [4] is described as follows: NCI Yeast Anticancer Drug Screen. Data for the cln2 rad14 strain (AID 165).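 Also: 0% = growth equal to vehicle treated cultures.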 To be noted: S. cerevisiae cln2 rad14 strain, stronger effect = higher value. The method in brief:
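Growth inhibition, relative to vehicle-treated controls, is the read-out. The test organism is a yeast strain with defined genetic alterations, cln2 rad14.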

Experiment [5] is described as follows: NCI Yeast Anticancer Drug Screen. Data for the bub3 strain (AID 167). Conditions: S. cerevisiae bub3 mutant strain, stronger effect = higher value. A digest of the protocol: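 Screening used yeast with an engineered genetic alteration affecting cell cycle control. Compound-exposed cultures were compared with vehicle cultures, and reduced growth was taken as inhibition.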

Experiment [6] is described as follows: NCI Yeast Anticancer Drug Screen. Data for the mlh1 rad18 strain (AID 175). Conditions: S. cerevisiae mlh1 rad18 strain growth inhibition, stronger effect = higher value. A digest of the protocol: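 Cells of a genetically altered yeast strain, deficient in DNA damage repair, were treated with compound. Their growth was then compared with that of vehicle-treated cultures to give inhibition.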

Where [7] appears, read: at 5.0 µM (retest, dose inferred, filed as 0.5).
The mark [8] stands for this setting: at 50.0 µM (retest, dose inferred, filed as 5.0).

Turning to `Clc1ccc(COC(CN2CCOCC2)c2ccccc2)c(Cl)c1` (configuration not stated), the growth inhibition in experiment [1] (setting [7]) is 2%; in experiment [1] (setting [8]), 89% (active); in experiment [1] (at 50.0 µM) it was 94.8% (active); in experiment [2] (setting [7]), 8%; in experiment [2] (setting [8]) it was 92% (active); in experiment [2] (at 50.0 µM), 96.2% (active). Besides, the growth inhibition is 19% in experiment [3] (setting [7]); 98% (active) in experiment [3] (setting [8]); 96% (active) in experiment [3] (at 50.0 µM); 11% in experiment [4] (setting [7]); 83% (active) in experiment [4] (setting [8]); 98.2% (active) in experiment [4] (at 50.0 µM). For the same molecule, the growth inhibition is 23% in experiment [5] (setting [7]); 95% (active) in experiment [5] (setting [8]); 94.9% (active) in experiment [5] (at 50.0 µM); 11% in experiment [6] (setting [7]); 87% (active) in experiment [6] (setting [8]); 97.6% (active) in experiment [6] (at 50.0 µM).

Turning to `Cn1nc(-c2ccccc2NC(=O)C(F)(F)F)c(=O)n(C)c1=S`, the growth inhibition in experiment [1] (setting [7]) is -3%; in experiment [1] (setting [8]), 37%; in experiment [1] (at 50.0 µM), 56.9%; in experiment [2] (setting [7]), 3%; in experiment [2] (setting [8]) it was 21%; in experiment [2] (at 50.0 µM) it was 43.9%. Further, the growth inhibition in experiment [3] (setting [7]) was 14%; in experiment [3] (setting [8]), 25%; in experiment [3] (at 50.0 µM), 50.5%; in experiment [4] (setting [7]), -3%; in experiment [4] (setting [8]) it was 14%; in experiment [4] (at 50.0 µM), 33.6%. In addition, the growth inhibition in experiment [5] (setting [7]) is 4%; in experiment [5] (setting [8]), 27%; in experiment [5] (at 50.0 µM), 27.7%; in experiment [6] (setting [7]), 0%; in experiment [6] (setting [8]), 34%; in experiment [6] (at 50.0 µM), 73.9% (active).

Consider `COc1cc(CC(=O)O)c(Cc2ccc3c(c2)Cc2ccccc2-3)cc1OC`, for which the growth inhibition was -7% in experiment [1] (setting [7]); 94% (active) in experiment [1] (setting [8]); 49% in experiment [1] (at 50.0 µM); 4% in experiment [2] (setting [7]); 77% (active) in experiment [2] (setting [8]); 53.5% in experiment [2] (at 50.0 µM). For the same molecule, the growth inhibition in experiment [3] (setting [7]) is -1%; in experiment [3] (setting [8]), 92% (active); in experiment [3] (at 50.0 µM), 52.1%; in experiment [4] (setting [7]), 6%; in experiment [4] (setting [8]) it was 91% (active); in experiment [4] (at 50.0 µM) it was 88.7% (active). For the same molecule, the growth inhibition in experiment [5] (setting [7]) is -7%; in experiment [5] (setting [8]), 95% (active); in experiment [5] (at 50.0 µM), 94.5% (active); in experiment [6] (setting [7]) it was 2%; in experiment [6] (setting [8]) it was 88% (active); in experiment [6] (at 50.0 µM), 47.6%.

Turning to `CN(C)CCOC(=O)C1(CCC2CCCCC2)CCCCC1`, the growth inhibition is 0% in experiment [1] (setting [7]); 80% (active) in experiment [1] (setting [8]); 96.9% (active) in experiment [1] (at 50.0 µM); -1% in experiment [2] (setting [7]); 17% in experiment [2] (setting [8]); 30.9% in experiment [2] (at 50.0 µM). Besides, the growth inhibition in experiment [3] (setting [7]) is -2%; in experiment [3] (setting [8]), 57%; in experiment [3] (at 50.0 µM) it was 60.5%; in experiment [4] (setting [7]) it was -3%; in experiment [4] (setting [8]), 37%; in experiment [4] (at 50.0 µM) it was 18.7%. Besides, the growth inhibition was 1% in experiment [5] (setting [7]); 32% in experiment [5] (setting [8]); 85% (active) in experiment [5] (at 50.0 µM); -2% in experiment [6] (setting [7]); 77% (active) in experiment [6] (setting [8]); 93.3% (active) in experiment [6] (at 50.0 µM).
